According to PubChem BioAssay (Tox21):
Results filed as inconclusive are left out. The source made the active and inactive calls. Calls follow the shape of the dose curve; as a rule, active = well fitted curve in the direction sought with a large enough effect in the repeat runs; inconclusive = weak or mixed curves; inactive = no such curve, though single readings can be large; an effect the other way counts as inactive or inconclusive.

Assays:
[1] = qHTS RealTime-Glo MT Cell Viability Assay in HepG2 cells - 24 hour (AID 1224867); also: nearly all actives have a fitted effect of over 50% in size
How it was run: (§1)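 Real-time, nonlytic viability: 600 HepG2 cells/well mixed with NanoLuc enzyme plus prosubstrate; 5 h settle, compound (DMSO) added by pintool; luminescence monitored over 40 h at 37 C.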

[2] = qHTS RealTime-Glo MT Cell Viability Assay in HEK293 cells - 32 hour (AID 1224868); also: top concentration of the series differs between compounds; nearly all actives have a fitted effect of over 50% in size
How it was run: (§2)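 Cells + reagent dispensed (600 cells/well, HEK293) → 5 h at 37 C/5% CO2 → 23 nL compound in DMSO pinned → 40 h at 37 C → luminescence read at 0, 8, 16, 24, 32, 40 h.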

[3] = A CellTox Green Cytotoxicity Assay to monitor cytotoxicity in HEK293 cells - 0 hour (AID 1224869); also: nearly all actives have a fitted effect of over 50% in size
How it was run: (§3)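 Nonlytic real-time cytotoxicity: HEK293 + CellTox Green reagent plated, 5 h preincubation, pintool compound addition (23 nL in DMSO), 37 C for 40 h, fluorescence measured at successive time points.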

[4] = qHTS RealTime-Glo MT Cell Viability Assay in HepG2 cells - 40 hour (AID 1224870); also: nearly all actives have a fitted effect of over 50% in size
How it was run: (§4)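 HepG2 cells (600/well) mixed with RealTime-Glo MT reagent, settled 5 h at 37 C/5% CO2 before compound addition. Nonlytic NanoLuc luminescence from viable-cell prosubstrate reduction read repeatedly during 40 h treatment at 37 C.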

[5] = A CellTox Green Cytotoxicity Assay to monitor cytotoxicity in HEK293 cells - 40 hour (AID 1224871); also: nearly all actives have a fitted effect of over 45% in size
How it was run: as §3

[6] = qHTS RealTime-Glo MT Cell Viability Assay in HEK293 cells - 16 hour (AID 1224872)
How it was run: as §2

[7] = qHTS RealTime-Glo MT Cell Viability Assay in HepG2 cells - 8 hour (AID 1224873); also: nearly all actives have a fitted effect of over 55% in size
How it was run: as §4

[8] = qHTS RealTime-Glo MT Cell Viability Assay in HEK293 cells - 40 hour (AID 1224874); details: RealTime-Glo luminescence, stronger effect = lower value; also: nearly all actives have a fitted effect of over 50% in size
How it was run: (§5)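 Cells were seeded together with NanoLuc luciferase and a prosubstrate that viable cells reduce to a luciferase substrate. After a 5 h incubation at 37 C/5% CO2, compounds were added and luminescence was measured repeatedly during 40 h of treatment.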

[9] = A CellTox Green Cytotoxicity Assay to monitor cytotoxicity in HepG2 cells - 16 hour (AID 1224876); also: nearly all actives have a fitted effect of over 45% in size
How it was run: (§6)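 Read-out is fluorescence of a cyanine dye excluded from live cells that stains DNA of dead HepG2 cells, with signal proportional to cytotoxicity. Plates were read at 0, 8, 16, 24, 32 and 40 h after compound addition.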

[10] = qHTS RealTime-Glo MT Cell Viability Assay in HepG2 cells - 32 hour (AID 1224877); also: nearly all actives have a fitted effect of over 55% in size
How it was run: as §1

[11] = A CellTox Green Cytotoxicity Assay to monitor cytotoxicity in HepG2 cells - 24 hour (AID 1224878); also: nearly all actives have a fitted effect of over 45% in size; also: potency is read from the fitted curve at half-maximal effect
How it was run: as §6

[12] = A CellTox Green Cytotoxicity Assay to monitor cytotoxicity in HepG2 cells - 40 hour (AID 1224879); also: nearly all actives have a fitted effect of over 40% in size; also: potency is read from the fitted curve at half-maximal effect
How it was run: as §6

[13] = A CellTox Green Cytotoxicity Assay to monitor cytotoxicity in HepG2 cells - 0 hour (AID 1224882); also: nearly all actives have a fitted effect of over 35% in size
How it was run: as §6

[14] = A CellTox Green Cytotoxicity Assay to monitor cytotoxicity in HepG2 cells - 32 hour (AID 1224883); also: nearly all actives have a fitted effect of over 50% in size; also: potency is read from the fitted curve at half-maximal effect
How it was run: as §6

[15] = A CellTox Green Cytotoxicity Assay to monitor cytotoxicity in HEK293 cells - 8 hour (AID 1224884); also: nearly all actives have a fitted effect of over 35% in size
How it was run: as §3

[16] = qHTS RealTime-Glo MT Cell Viability Assay in HepG2 cells - 16 hour (AID 1224885); also: nearly all actives have a fitted effect of over 50% in size
How it was run: as §1

[17] = qHTS RealTime-Glo MT Cell Viability Assay in HEK293 cells - 24 hour (AID 1224886)
How it was run: as §2

[18] = A CellTox Green Cytotoxicity Assay to monitor cytotoxicity in HEK293 cells - 24 hour (AID 1224875); also: series mostly up to about 77 µM; nearly all actives have a fitted effect of over 45% in size
How it was run: as §3

[19] = qHTS RealTime-Glo MT Cell Viability Assay in HEK293 cells - 0 hour (AID 1224880)
How it was run: as §5

[20] = A CellTox Green Cytotoxicity Assay to monitor cytotoxicity in HEK293 cells - 32 hour (AID 1224881); also: nearly all actives have a fitted effect of over 40% in size
How it was run: as §3
% is scaled to controls: 0 for no effect and ±100 for the full control effect.

O=C(O)/C=C(\CC(=O)O)C(=O)O
inactive: outcome [1] | outcome [2] | outcome [3] | outcome [4] | Potency [5] | outcome [6] | outcome [7] | max response [8] 4.26% | Potency [9] | outcome [10] | Potency [11] | Potency [12] | Potency [13] | Potency [14] | Potency [15] | outcome [16] | outcome [17]

Cc1cc(O)c(Cl)cc1C
active: Potency [11] 49 µM | Potency [12] 49 µM | Potency [14] 49 µM
inactive: outcome [1] | outcome [2] | outcome [3] | outcome [4] | Potency [5] | outcome [6] | outcome [7] | max response [8] -1.07% | Potency [18] | Potency [19] | Potency [20] | Potency [15] | outcome [16]

CCO[Si](CC(C)C)(OCC)OCC
inactive: outcome [1] | outcome [2] | outcome [3] | outcome [4] | Potency [5] | outcome [6] | outcome [7] | max response [8] -8.56% | Potency [18] | outcome [10] | Potency [19] | Potency [20] | Potency [13] | Potency [15] | outcome [17]

NC(=O)CC[C@@H](N)C(=O)O
inactive: outcome [1] | outcome [2] | outcome [3] | outcome [4] | Potency [5] | outcome [6] | outcome [7] | max response [8] 8.04% | Potency [18] | outcome [10] | Potency [11] | Potency [12] | Potency [19] | Potency [20] | Potency [14] | outcome [16] | outcome [17]

CCCOc1ccc(C(=O)OCCN(CC)CC)cc1N
inactive: outcome [1] | outcome [2] | outcome [3] | outcome [4] | Potency [5] | outcome [6] | outcome [7] | max response [8] 0.981% | Potency [18] | outcome [10] | Potency [11] | Potency [12] | Potency [19] | Potency [20] | Potency [14] | outcome [16] | outcome [17]

CCCCCCCCOCCC#N
active: Potency [12] 15.5 µM
inactive: outcome [1] | outcome [2] | outcome [3] | outcome [4] | Potency [5] | outcome [6] | outcome [7] | max response [8] -1.56% | Potency [18] | outcome [10] | Potency [19] | Potency [20] | Potency [13] | Potency [15] | outcome [17]
